# Unmarked numbers belong to inactive results. Results filed as inconclusive are left out. Entries that show only a call come without a potency. Calls of active or inactive are those of the source. Unless noted, calls follow the shape of the dose curve; as a rule, active = well fitted curve in the direction sought with a large enough effect in the repeat runs; inconclusive = weak or mixed curves; inactive = no such curve, though single readings can be large; an effect the other way counts as inactive or inconclusive.
# Tests used:
# [1] = qHTS assay to identify small molecule agonists of the hypoxia (HIF-1) signaling pathway - cell viability counter screen (AID 1224844; calls by dose curve; also: nearly all actives have a fitted effect of over 50% in size)
# Summary of the method: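 ME-180 HRE-bla cells, 2,000/well, 0.5% dialyzed FBS; 5 hr settle, 17 hr compound at 37C/5% CO2; CCF4-AM reporter read first, then CellTiter-Glo luminescence after 30 min RT.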
# [2] = qHTS assay to identify small molecule agonists of H2AX (AID 1224845; active = well fitted activation curve with a large enough effect in the signal ratio in the repeat runs, not every such curve was filed as active; the % refers to the signal ratio)
# Summary of the method: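 Phospho-H2AX Ser139 measured by HTRF (ex 320 nm; em 665 and 620 nm) after 24 hr antibody incubation. Compounds, 15 concentrations, 0.76% DMSO, were applied to CHO-K1 cells for 3hr at 37C before lysis.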
# [3] = qHTS assay to identify small molecule agonists of the hypoxia (HIF-1) signaling pathway (AID 1224846; active = well fitted activation curve with a large enough effect in the signal ratio in the repeat runs, not every such curve was filed as active; the % refers to the signal ratio)
# Summary of the method: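 Cell line: CellSensor HRE-bla ME-180; 2,000 cells/well; 0.5% dialyzed FBS; 5 h preincubation; DMSO compound pin transfer; 17 h, 37C, 5% CO2; CCF4-AM added; bla FRET signal scored for activation.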
# [4] = qHTS assay to identify small molecule agonists of H2AX - cell viability counter screen (AID 1224847; calls by dose curve; also: nearly all actives have a fitted effect of over 30% in size; also: potency is read from the fitted curve at half-maximal effect)
# Summary of the method: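 Viability of CHO-K1 (wild type) cells after 3 hr compound exposure was measured by CellTiter-Glo luminescence.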
# [5] = qHTS assay to identify small molecule agonists of the estrogen related receptor (ERR) signaling pathway from Tox21 library (AID 1224849; calls by dose curve; also: nearly all actives have a fitted effect of over 15% in size); details: ERR reporter cell line, ONE-Glo luciferase, 18 h; at 92.4 µM (top of the series) unless noted
# Summary of the method: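 ERR cells, 6 h pre-incubation 37 C/5% CO2; cpd in DMSO pinned; 18 h 37 C; ONE-Glo added, 30 min RT; luminescence read. Agonist mode, qHTS.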
# [6] = qHTS RealTime-Glo MT Cell Viability Assay in HepG2 cells - 24 hour (AID 1224867); also: nearly all actives have a fitted effect of over 50% in size
# Summary of the method: (§1)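 HepG2 cells were seeded at 600 cells/well together with NanoLuc luciferase and a cell-permeant prosubstrate, preincubated 5 h at 37 C/5% CO2, then pin-dosed with compounds in DMSO. Nonlytic luminescence from viable cells was read at each time point.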
# [7] = qHTS RealTime-Glo MT Cell Viability Assay in HEK293 cells - 32 hour (AID 1224868); also: nearly all actives have a fitted effect of over 50% in size; also: potency is read from the fitted curve at half-maximal effect
# Summary of the method: (§2)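 HEK293 cells were seeded at 600 cells/well together with NanoLuc luciferase and cell-permeant prosubstrate, preincubated 5 h at 37 C/5% CO2, then given compound in DMSO by pintool. Luminescence from viable-cell prosubstrate reduction was read repeatedly over 40 h.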
# [8] = A CellTox Green Cytotoxicity Assay to monitor cytotoxicity in HEK293 cells - 0 hour (AID 1224869); also: nearly all actives have a fitted effect of over 50% in size
# Summary of the method: (§3)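 Nonlytic real-time cytotoxicity: HEK293 + CellTox Green reagent plated, 5 h preincubation, pintool compound addition (23 nL in DMSO), 37 C for 40 h, fluorescence measured at successive time points.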
# [9] = qHTS RealTime-Glo MT Cell Viability Assay in HepG2 cells - 40 hour (AID 1224870); also: nearly all actives have a fitted effect of over 50% in size
# Summary of the method: (§4)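 Real-time viability: cells seeded at 600 per well together with NanoLuc and cell-permeant prosubstrate, compounds added after 5 h incubation. Luminescence tracked at 0, 8, 16, 24, 32 and 40 h of exposure.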
# [10] = A CellTox Green Cytotoxicity Assay to monitor cytotoxicity in HEK293 cells - 40 hour (AID 1224871); also: nearly all actives have a fitted effect of over 45% in size; also: potency is read from the fitted curve at half-maximal effect
# Summary of the method: as §3
# [11] = qHTS RealTime-Glo MT Cell Viability Assay in HEK293 cells - 16 hour (AID 1224872); also: nearly all actives have a fitted effect of over 50% in size; also: potency is read from the fitted curve at half-maximal effect
# Summary of the method: as §2
# [12] = qHTS RealTime-Glo MT Cell Viability Assay in HepG2 cells - 8 hour (AID 1224873); also: nearly all actives have a fitted effect of over 55% in size
# Summary of the method: as §4
# [13] = A CellTox Green Cytotoxicity Assay to monitor cytotoxicity in HEK293 cells - 24 hour (AID 1224875); also: nearly all actives have a fitted effect of over 45% in size; also: potency is read from the fitted curve at half-maximal effect
# Summary of the method: as §3
# [14] = A CellTox Green Cytotoxicity Assay to monitor cytotoxicity in HepG2 cells - 16 hour (AID 1224876); also: nearly all actives have a fitted effect of over 45% in size
# Summary of the method: (§5)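 Read-out is fluorescence of a cyanine dye excluded from live cells that stains DNA of dead HepG2 cells, with signal proportional to cytotoxicity. Plates were read at 0, 8, 16, 24, 32 and 40 h after compound addition.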
# [15] = qHTS RealTime-Glo MT Cell Viability Assay in HepG2 cells - 32 hour (AID 1224877); also: nearly all actives have a fitted effect of over 55% in size
# Summary of the method: as §1
# [16] = A CellTox Green Cytotoxicity Assay to monitor cytotoxicity in HepG2 cells - 24 hour (AID 1224878); also: nearly all actives have a fitted effect of over 45% in size
# Summary of the method: as §5
# [17] = A CellTox Green Cytotoxicity Assay to monitor cytotoxicity in HepG2 cells - 40 hour (AID 1224879); also: nearly all actives have a fitted effect of over 40% in size; also: potency is read from the fitted curve at half-maximal effect
# Summary of the method: as §5
# [18] = qHTS RealTime-Glo MT Cell Viability Assay in HEK293 cells - 40 hour (AID 1224874); details: RealTime-Glo luminescence; max response: active compounds read low; also: nearly all actives have a fitted effect of over 50% in size; also: potency is read from the fitted curve at half-maximal effect
# Summary of the method: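 Cells were seeded together with NanoLuc luciferase and a prosubstrate that viable cells reduce to a luciferase substrate. After a 5 h incubation at 37 C/5% CO2, compounds were added and luminescence was measured repeatedly during 40 h of treatment.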
# [19] = biological target: Thyrotropin receptor (Homo sapiens) (UniProt P16473); assay: qHTS assay to identify small molecule agonists of the thyroid stimulating hormone receptor (TSHR) signaling pathway (AID 1224843; calls by dose curve; also: nearly all actives have a fitted effect of over 45% in size)
# Summary of the method: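 HEK293 cells stably bearing the thyrotropin receptor were plated at 800 cells/well and challenged with compound (30 min, RT). Accumulated cAMP was quantified via cAMP-d2 competing for cryptate-tagged antibody.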
# [20] = qHTS assay to identify small molecule antagonists of the estrogen related receptor (ERR) signaling pathway from Tox21 library (AID 1224848); also: nearly all actives have a fitted effect of over 50% in size; also: potency is read from the fitted curve at half-maximal effect
# Summary of the method: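 Reading was by luminescence 30 min after ONE-Glo addition. Before that, ERR cells at 2,000 per well had rested 6 h at 37 C/5% CO2 and then received pin-tooled compounds in DMSO for 18 h at 37 C.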
# Thyrotropin receptor (Homo sapiens), sequence (P16473 whole entry, looked up): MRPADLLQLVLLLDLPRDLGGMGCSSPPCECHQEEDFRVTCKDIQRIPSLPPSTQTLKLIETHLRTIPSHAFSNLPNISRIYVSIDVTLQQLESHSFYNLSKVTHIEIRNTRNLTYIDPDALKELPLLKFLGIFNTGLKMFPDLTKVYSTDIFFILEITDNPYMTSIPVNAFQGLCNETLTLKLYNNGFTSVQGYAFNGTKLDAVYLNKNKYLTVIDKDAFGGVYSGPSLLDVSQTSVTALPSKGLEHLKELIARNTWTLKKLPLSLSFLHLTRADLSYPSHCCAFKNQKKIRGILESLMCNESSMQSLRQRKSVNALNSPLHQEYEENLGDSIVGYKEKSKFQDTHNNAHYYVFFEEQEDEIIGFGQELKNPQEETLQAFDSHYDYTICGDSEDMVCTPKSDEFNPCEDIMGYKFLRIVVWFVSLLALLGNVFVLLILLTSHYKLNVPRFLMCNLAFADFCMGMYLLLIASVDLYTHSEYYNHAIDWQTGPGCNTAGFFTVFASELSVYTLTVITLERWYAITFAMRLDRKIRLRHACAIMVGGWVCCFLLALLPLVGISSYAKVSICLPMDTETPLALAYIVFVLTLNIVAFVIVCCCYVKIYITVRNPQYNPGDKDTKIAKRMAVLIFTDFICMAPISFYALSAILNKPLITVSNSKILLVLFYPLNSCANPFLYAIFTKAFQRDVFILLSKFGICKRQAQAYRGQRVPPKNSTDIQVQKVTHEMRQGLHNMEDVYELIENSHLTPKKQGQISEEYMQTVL
compound,measurement,setting,value
CC(C)CCCCCOC(=O)CCCCC(=O)OCCCCCC(C)C,Potency,[1],inactive
same,Potency,[2],inactive
same,outcome,[3],inactive
same,Potency,[4],inactive
same,"activity change, positive = activation",[5],-6.86%
same,Potency,[6],inactive
same,Potency,[7],inactive
same,Potency,[8],inactive
same,Potency,[9],inactive
same,Potency,[10],inactive
same,Potency,[11],inactive
same,Potency,[12],inactive
same,Potency,[13],inactive
same,Potency,[14],inactive
same,Potency,[15],inactive
same,Potency,[16],inactive
same,Potency,[17],inactive
NCC1CCCC(CN)C1 (stereo unspecified),Potency,[1],inactive
same,Potency,[2],inactive
same,outcome,[3],inactive
same,Potency,[4],inactive
same,"activity change, positive = activation",[5],-0.124%
same,Potency,[6],inactive
same,Potency,[7],inactive
same,Potency,[8],inactive
same,Potency,[9],inactive
same,Potency,[10],inactive
same,Potency,[11],inactive
same,Potency,[12],inactive
same,max response,[18],-13.1%
same,Potency,[13],inactive
same,Potency,[14],inactive
same,Potency,[15],inactive
same,Potency,[16],inactive
same,Potency,[17],inactive
CCCCN(CCCC)C(=S)SSC(=S)N(CCCC)CCCC,Potency,[19],inactive
same,Potency,[4],112 µM (active)
same,Potency,[6],inactive
same,Potency,[7],43.2 µM (active)
same,Potency,[8],inactive
same,Potency,[9],inactive
same,Potency,[11],48.5 µM (active)
same,Potency,[18],38.5 µM (active)
same,Potency,[13],inactive
same,Potency,[14],inactive
same,Potency,[15],inactive
same,Potency,[16],inactive
same,Potency,[17],inactive
CC(C)CCCCCCOC(=O)CCCCC(=O)OCCCCCCC(C)C,Potency,[1],inactive
same,Potency,[2],inactive
same,outcome,[3],inactive
same,Potency,[4],inactive
same,Potency,[6],inactive
same,Potency,[7],inactive
same,Potency,[8],inactive
same,Potency,[9],inactive
same,Potency,[10],inactive
same,Potency,[11],inactive
same,Potency,[12],inactive
same,max response,[18],0.314%
same,Potency,[13],inactive
same,Potency,[14],inactive
same,Potency,[15],inactive
same,Potency,[16],inactive
same,Potency,[17],inactive
CN(C)C(=O)Nc1ccc(Oc2ccc(Cl)cc2)cc1,Potency,[1],inactive
same,Potency,[2],inactive
same,outcome,[3],inactive
same,Potency,[4],89.8 µM (active)
same,Potency,[20],13.7 µM (active)
same,Potency,[6],inactive
same,Potency,[7],38.9 µM (active)
same,Potency,[8],inactive
same,Potency,[9],inactive
same,Potency,[10],inactive
same,Potency,[12],inactive
same,Potency,[18],34.7 µM (active)
same,Potency,[14],inactive
same,Potency,[15],inactive
Nc1nccs1,Potency,[1],inactive
same,Potency,[2],inactive
same,outcome,[3],inactive
same,Potency,[4],inactive
same,Potency,[6],inactive
same,Potency,[7],inactive
same,Potency,[8],inactive
same,Potency,[9],inactive
same,Potency,[11],inactive
same,Potency,[12],inactive
same,max response,[18],-15.6%
same,Potency,[14],inactive
same,Potency,[15],inactive
same,Potency,[16],inactive
same,Potency,[17],inactive
CC(C)=CC=O,Potency,[1],inactive
same,Potency,[2],inactive
same,outcome,[3],inactive
same,Potency,[4],inactive
same,Potency,[6],inactive
same,Potency,[7],inactive
same,Potency,[8],inactive
same,Potency,[9],inactive
same,Potency,[10],inactive
same,Potency,[11],inactive
same,Potency,[12],inactive
same,max response,[18],12.5%
same,Potency,[14],inactive
same,Potency,[16],inactive
same,Potency,[17],inactive
O=C(Nc1ccc([N+](=O)[O-])cc1)Nc1ccc([N+](=O)[O-])cc1,Potency,[19],inactive
same,outcome,[3],inactive
same,Potency,[7],7.56 µM (active)
same,Potency,[8],inactive
same,Potency,[9],inactive
same,Potency,[10],13.4 µM (active)
same,Potency,[12],inactive
same,Potency,[13],inactive
same,Potency,[14],inactive
same,Potency,[17],23.9 µM (active)
CCCc1c(OCCCOc2ccc(OCC(=O)O)cc2)ccc(C(C)=O)c1O,Potency,[19],inactive
same,Potency,[4],101 µM (active)
same,Potency,[20],inactive
same,Potency,[6],inactive
same,Potency,[7],inactive
same,Potency,[8],inactive
same,Potency,[9],inactive
same,Potency,[10],inactive
same,Potency,[11],inactive
same,Potency,[12],inactive
same,max response,[18],-7.6%
same,Potency,[13],inactive
same,Potency,[14],inactive
same,Potency,[15],inactive
same,Potency,[16],inactive
COc1cc2c(cc1OC)-c1cc(=Nc3c(C)cc(C)cc3C)n(C)c(=O)n1CC2,Potency,[1],inactive
same,Potency,[2],inactive
same,outcome,[3],inactive
same,Potency,[4],inactive
same,Potency,[20],13.3 µM (active)
same,Potency,[6],inactive
same,Potency,[8],inactive
same,Potency,[9],inactive
same,Potency,[10],inactive
same,Potency,[11],inactive
same,Potency,[12],inactive
same,Potency,[13],inactive
same,Potency,[14],inactive
same,Potency,[16],inactive
same,Potency,[17],21.3 µM (active)
CCCCC/C(=C\c1ccccc1)CO,Potency,[19],inactive
same,Potency,[2],inactive
same,outcome,[3],inactive
same,Potency,[6],inactive
same,Potency,[7],inactive
same,Potency,[8],inactive
same,Potency,[9],inactive
same,Potency,[10],43.1 µM (active)
same,Potency,[11],inactive
same,Potency,[12],inactive
same,max response,[18],-12.8%
same,Potency,[13],48.4 µM (active)
same,Potency,[14],inactive
same,Potency,[15],inactive
same,Potency,[16],inactive
same,Potency,[17],inactive
C/C=C(\C)C(=O)OCCC(C)CCC=C(C)C (stereo unspecified),Potency,[1],inactive
same,Potency,[2],inactive
same,outcome,[3],inactive
same,Potency,[4],inactive
same,Potency,[6],inactive
same,Potency,[7],inactive
same,Potency,[8],inactive
same,Potency,[9],inactive
same,Potency,[10],inactive
same,Potency,[11],inactive
same,Potency,[12],inactive
same,Potency,[13],inactive
same,Potency,[14],inactive
same,Potency,[15],inactive
same,Potency,[16],inactive
same,Potency,[17],inactive
CCC(C(=O)OCCOCCN(CC)CC)c1ccccc1 (stereo unspecified),Potency,[1],inactive
same,Potency,[2],inactive
same,outcome,[3],inactive
same,Potency,[4],inactive
same,Potency,[7],inactive
same,Potency,[8],inactive
same,Potency,[9],inactive
same,Potency,[11],inactive
same,Potency,[12],inactive
same,max response,[18],4.17%
same,Potency,[13],inactive
same,Potency,[14],inactive
same,Potency,[15],inactive
same,Potency,[16],inactive
same,Potency,[17],inactive

# — PubChem BioAssay (Tox21)
